# PubChem BioAssay (EPA / NIEHS)
# Values joined by “and” are separate entries in the source; they are usually repeats but may differ in a detail not shown here. Equal entries are not always repeated. Records with an inconclusive call do not appear. A structure can be active in one record and inactive in another. Active and inactive are the calls of the source. The calls were made as follows: active = hit-call score of the fitted dose curve at least 0.9, where 1 is the maximum; inconclusive = response in the unintended direction; inactive = score below 0.9.
# What was measured:
# [1] = molecular target: guinea pig Bradykinin Receptor B2 (BK2), BDKRB2 (gene 100135486) (UniProt O70526); assay: NVS_GPCR_gBK2: NovaScreen (NVS) G Protein-Coupled Receptor Assay for guinea pig Bradykinin Receptor B2 (BK2) (AID 2283292)
# Sequence of guinea pig Bradykinin Receptor B2 (BK2), BDKRB2 (gene 100135486) (O70526 whole entry, looked up): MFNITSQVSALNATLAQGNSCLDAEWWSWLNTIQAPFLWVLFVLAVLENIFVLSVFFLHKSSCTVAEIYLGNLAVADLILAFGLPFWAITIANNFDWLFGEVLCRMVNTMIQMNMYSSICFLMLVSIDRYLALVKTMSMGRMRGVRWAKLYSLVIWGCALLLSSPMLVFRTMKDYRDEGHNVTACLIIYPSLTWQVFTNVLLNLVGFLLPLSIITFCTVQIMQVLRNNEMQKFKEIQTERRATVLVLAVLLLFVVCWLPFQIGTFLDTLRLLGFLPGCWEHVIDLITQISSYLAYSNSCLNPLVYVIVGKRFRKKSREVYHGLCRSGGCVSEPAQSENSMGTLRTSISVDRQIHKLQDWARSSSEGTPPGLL
# Method in brief: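 Guinea pig ileum membrane preparation incubated 1 h with radioligand and test chemical; bound counts measured after filtration. Primary duplicate screening at 25 uM, then singleton concentration series with a 50 uM top dose; DMSO as baseline.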
# [2] = molecular target: guinea pig Serotonin, 5-Hydroxytryptamine Receptor 4 (5HT4), HTR4 (gene 100135548) (UniProt O70528); assay: NVS_GPCR_g5HT4: NovaScreen (NVS) G Protein-Coupled Receptor Assay for guinea pig Serotonin, 5-Hydroxytryptamine Receptor 4 (5HT4) (AID 2283294)
# Sequence of guinea pig Serotonin, 5-Hydroxytryptamine Receptor 4 (5HT4), HTR4 (gene 100135548) (O70528 whole entry, looked up): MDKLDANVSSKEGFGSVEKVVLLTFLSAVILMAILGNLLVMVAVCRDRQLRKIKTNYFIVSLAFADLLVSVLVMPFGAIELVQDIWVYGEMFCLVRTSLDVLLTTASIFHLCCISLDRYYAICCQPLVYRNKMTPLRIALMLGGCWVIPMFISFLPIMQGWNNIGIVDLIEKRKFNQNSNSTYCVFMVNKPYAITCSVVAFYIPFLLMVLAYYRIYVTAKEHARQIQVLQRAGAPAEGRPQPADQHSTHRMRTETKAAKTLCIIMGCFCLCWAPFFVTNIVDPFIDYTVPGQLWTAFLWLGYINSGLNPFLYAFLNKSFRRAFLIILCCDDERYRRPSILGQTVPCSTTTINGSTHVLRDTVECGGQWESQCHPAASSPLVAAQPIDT
# Method in brief: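 Compounds first screened in duplicate at 25 uM, actives followed up in concentration series. Binding measured as displacement of specific radioligand from guinea pig striatal membranes, 1 h, filter-based scintillation read-out versus DMSO baseline.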
# [3] = molecular target: rat Adrenergic, Alpha 1A Receptor (Adra1A), Adra1a (gene 29412) (UniProt P43140); assay: NVS_GPCR_rAdra1A: NovaScreen (NVS) G Protein-Coupled Receptor Assay for rat Adrenergic, Alpha 1A Receptor (Adra1A) (AID 2283296)
# Method in brief: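 Filter radiodetection after 1 h competitive binding on CEC-pretreated rat cortical membranes. Duplicate single-point screening at 25 uM; active chemicals retested across concentration series.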
# [4] = molecular target: rat Corticotropin Releasing Factor Receptor (CRF), Crhr1 (gene 58959) (UniProt P35353); assay: NVS_GPCR_rCRF: NovaScreen (NVS) G Protein-Coupled Receptor Assay for rat Corticotropin Releasing Factor Receptor (CRF) (AID 2283300)
# Sequence of rat Corticotropin Releasing Factor Receptor (CRF), Crhr1 (gene 58959) (P35353 whole entry, looked up): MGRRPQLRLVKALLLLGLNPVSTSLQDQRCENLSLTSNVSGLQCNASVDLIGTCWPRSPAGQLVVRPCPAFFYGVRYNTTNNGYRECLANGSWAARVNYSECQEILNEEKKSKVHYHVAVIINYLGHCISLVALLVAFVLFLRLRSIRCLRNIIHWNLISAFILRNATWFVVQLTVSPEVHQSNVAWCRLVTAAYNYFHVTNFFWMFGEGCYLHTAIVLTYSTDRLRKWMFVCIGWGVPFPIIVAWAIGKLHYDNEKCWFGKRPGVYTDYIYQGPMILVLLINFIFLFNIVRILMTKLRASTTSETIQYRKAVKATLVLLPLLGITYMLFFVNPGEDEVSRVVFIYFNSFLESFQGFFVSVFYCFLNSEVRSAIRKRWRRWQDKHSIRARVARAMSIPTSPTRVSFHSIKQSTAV
# Method in brief: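 Single-concentration (25 uM, duplicate) radioligand binding on rat cortical membrane preparations, counted by scintillation after 2 h. Activity scored as signal loss relative to DMSO negative control.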
# [5] = molecular target: rat Histamine Receptor (H3), Hrh3 (gene 85268) (UniProt Q9QYN8); assay: NVS_GPCR_rH3: NovaScreen (NVS) G Protein-Coupled Receptor Assay for rat Histamine Receptor (H3) (AID 2283303)
# Method in brief: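 Filter-binding radioligand competition on rat forebrain membranes, 1 h incubation; compounds screened at 25 µM in duplicate and followed in concentration series to 50 µM, loss of bound signal vs DMSO.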
# Adra2b (gene 24174) = Adra2b (gene 24174) (UniProt P19328); assay: NVS_GPCR_rmAdra2B: NovaScreen (NVS) G Protein-Coupled Receptor Assay for hybird cells Adrenergic, Alpha 2B Receptor (Adra2B) (AID 2283306)
# Sequence of Adra2b (gene 24174) (P19328 whole entry, looked up): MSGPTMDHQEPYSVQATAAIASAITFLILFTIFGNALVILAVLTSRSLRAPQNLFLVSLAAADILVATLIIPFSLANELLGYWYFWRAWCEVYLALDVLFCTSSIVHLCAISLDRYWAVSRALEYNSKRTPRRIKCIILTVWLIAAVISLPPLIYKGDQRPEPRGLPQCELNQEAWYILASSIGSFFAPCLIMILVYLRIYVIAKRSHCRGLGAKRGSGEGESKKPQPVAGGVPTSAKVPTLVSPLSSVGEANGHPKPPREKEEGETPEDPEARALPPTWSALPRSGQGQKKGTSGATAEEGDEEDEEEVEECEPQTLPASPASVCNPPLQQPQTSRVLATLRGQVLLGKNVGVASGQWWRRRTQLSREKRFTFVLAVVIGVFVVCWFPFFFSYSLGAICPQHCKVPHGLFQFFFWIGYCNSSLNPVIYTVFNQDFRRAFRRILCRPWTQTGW
# Method in brief: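 Compounds screened first at 25 uM in duplicate, with actives followed up in concentration-response; specific radioligand displacement from hybrid neuroglioma/blastoma cell membrane preparations measured by filter scintillation counting after 1 h, normalized to DMSO.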
# [6] = molecular target: rat Neurokinin-1 Receptor (NK1), Tacr1 (gene 24807) (UniProt P14600); assay: NVS_GPCR_rNK1: NovaScreen (NVS) G Protein-Coupled Receptor Assay for rat Neurokinin-1 Receptor (NK1) (AID 2283309)
# Sequence of rat Neurokinin-1 Receptor (NK1), Tacr1 (gene 24807) (P14600 whole entry, looked up): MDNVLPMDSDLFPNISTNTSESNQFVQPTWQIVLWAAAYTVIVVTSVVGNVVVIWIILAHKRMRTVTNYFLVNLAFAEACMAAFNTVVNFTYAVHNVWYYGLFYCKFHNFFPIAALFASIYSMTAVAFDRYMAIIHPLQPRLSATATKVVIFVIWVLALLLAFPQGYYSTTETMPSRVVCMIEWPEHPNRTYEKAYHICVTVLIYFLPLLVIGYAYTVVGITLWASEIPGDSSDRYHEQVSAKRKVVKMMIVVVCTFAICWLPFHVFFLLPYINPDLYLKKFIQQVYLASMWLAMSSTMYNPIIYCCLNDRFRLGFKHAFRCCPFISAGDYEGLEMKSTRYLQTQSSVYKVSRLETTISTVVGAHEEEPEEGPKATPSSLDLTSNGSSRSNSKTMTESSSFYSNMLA
# Method in brief: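 Competitive radioligand binding to NK1 in rat submaxillary membranes, 1 h incubation, filtration and scintillation read-out. Compounds first screened at 25 uM in duplicate, then concentration-response for actives; signal loss relative to DMSO.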
# [7] = molecular target: rat Opioid Receptor, Non-selective Sodium (Na+) Binding, Oprm1 (gene 25601) (UniProt P33535); assay: NVS_GPCR_rOpiate_NonSelectiveNa: NovaScreen (NVS) G Protein-Coupled Receptor Assay for rat Opioid Receptor, Non-selective Sodium (Na+) Binding (AID 2283311)
# Sequence of rat Opioid Receptor, Non-selective Sodium (Na+) Binding, Oprm1 (gene 25601) (P33535 whole entry, looked up): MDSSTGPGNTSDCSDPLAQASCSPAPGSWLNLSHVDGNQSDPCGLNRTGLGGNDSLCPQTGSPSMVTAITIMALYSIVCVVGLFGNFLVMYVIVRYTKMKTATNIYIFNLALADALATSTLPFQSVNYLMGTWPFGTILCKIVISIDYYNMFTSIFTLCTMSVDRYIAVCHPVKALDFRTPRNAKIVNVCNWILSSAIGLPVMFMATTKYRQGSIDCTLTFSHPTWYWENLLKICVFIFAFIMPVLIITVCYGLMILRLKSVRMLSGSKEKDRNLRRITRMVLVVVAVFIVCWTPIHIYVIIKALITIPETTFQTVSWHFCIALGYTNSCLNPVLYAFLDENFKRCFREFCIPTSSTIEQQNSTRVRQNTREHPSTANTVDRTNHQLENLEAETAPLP
# Method in brief: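 Filtration radioligand binding on rat forebrain membrane preparations, read 1.5 h after dosing. Single-concentration 25 µM primary screen in duplicate, followed by singleton concentration series to 50 µM max for actives; DMSO baseline.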
# [8] = molecular target: human Opioid Receptor Mu (Opiate Mu), OPRM1 (gene 4988) (UniProt P35372); assay: NVS_GPCR_hOpiate_mu: NovaScreen (NVS) G Protein-Coupled Receptor Assay for human Opioid Receptor Mu (Opiate Mu) (AID 2283290);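 also: hits lower bound tracer signal versus DMSO meaning displacement of the ligand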
# Sequence of human Opioid Receptor Mu (Opiate Mu), OPRM1 (gene 4988) (P35372 whole entry, looked up): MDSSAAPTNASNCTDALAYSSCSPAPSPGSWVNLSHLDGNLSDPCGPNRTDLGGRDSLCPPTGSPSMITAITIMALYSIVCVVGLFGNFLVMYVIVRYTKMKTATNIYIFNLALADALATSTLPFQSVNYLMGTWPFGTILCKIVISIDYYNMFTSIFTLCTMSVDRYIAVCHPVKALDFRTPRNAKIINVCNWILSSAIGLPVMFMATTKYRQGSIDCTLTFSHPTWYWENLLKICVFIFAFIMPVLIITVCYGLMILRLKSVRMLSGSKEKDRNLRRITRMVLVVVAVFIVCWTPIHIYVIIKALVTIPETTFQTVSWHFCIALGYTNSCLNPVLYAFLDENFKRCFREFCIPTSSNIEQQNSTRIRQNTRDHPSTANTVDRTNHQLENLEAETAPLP
# Method in brief: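 Radioligand displacement binding on membranes from CHO cells expressing the receptor, 2.5 h after dosing, filter-based scintillation counting; loss of signal vs DMSO baseline. Screened in duplicate at 25 uM, actives then run in concentration series.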
# [9] = molecular target: mouse Cholecystokinin, CCK2 Receptor (CCKB), Cckbr (gene 12426) (UniProt P56481); assay: NVS_GPCR_mCKKBCentral: NovaScreen (NVS) G Protein-Coupled Receptor Assay for mouse Cholecystokinin, CCK2 Receptor (CCKB) (AID 2283293)
# Sequence of mouse Cholecystokinin, CCK2 Receptor (CCKB), Cckbr (gene 12426) (P56481 whole entry, looked up): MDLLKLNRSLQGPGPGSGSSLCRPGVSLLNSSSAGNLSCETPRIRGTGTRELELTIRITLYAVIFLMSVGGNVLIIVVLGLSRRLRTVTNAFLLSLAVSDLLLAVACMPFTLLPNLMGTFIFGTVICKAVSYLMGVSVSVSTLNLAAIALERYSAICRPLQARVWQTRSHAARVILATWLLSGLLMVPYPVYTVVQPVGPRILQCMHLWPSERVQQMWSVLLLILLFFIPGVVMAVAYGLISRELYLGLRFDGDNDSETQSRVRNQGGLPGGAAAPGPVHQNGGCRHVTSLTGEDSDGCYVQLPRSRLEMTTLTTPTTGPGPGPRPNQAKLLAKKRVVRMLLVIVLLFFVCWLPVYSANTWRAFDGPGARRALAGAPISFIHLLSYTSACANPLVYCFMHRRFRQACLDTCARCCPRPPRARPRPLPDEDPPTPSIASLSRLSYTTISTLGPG
# Method in brief: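 Mouse forebrain membrane preparation incubated 2 h with chemical and radioligand; bound radioactivity counted after filtration. Single-concentration duplicate screen at 25 uM, then concentration series to 50 uM max for hits, DMSO as baseline.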
# [10] = molecular target: rat Adrenergic Receptor, Alpha 2 (Adra2), Non-selective Binding, Adra2a (gene 25083) (UniProt P22909); assay: NVS_GPCR_rAdra2_NonSelective: NovaScreen (NVS) G Protein-Coupled Receptor Assay for rat Adrenergic Receptor, Alpha 2 (Adra2), Non-selective Binding (AID 2283299)
# Method in brief: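 Filter-based scintillation counting of radioligand binding to rat cortical membrane receptors, measured 1.25 hours post-dosing; loss of signal versus DMSO indicates displacement. Initial single-concentration duplicate at 25 uM, then concentration series.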
# [11] = molecular target: rat Serotonin, 5-Hydroxytryptamine Receptor (5HT), Non-Selective Binding, Htr1a (gene 24473) (UniProt P19327); assay: NVS_GPCR_r5HT_NonSelective: NovaScreen (NVS) G Protein-Coupled Receptor Assay for rat Serotonin, 5-Hydroxytryptamine Receptor (5HT), Non-Selective Binding (AID 2283295)
# Method in brief: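 Rat cortex membrane preparation incubated 1 h with radioligand and test chemical; bound radioactivity counted after filtration. Screening began in duplicate at 25 uM with concentration-series follow-up; fitting relative to DMSO.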
# [12] = molecular target: Metabotropic glutamate receptor 1 (Rattus norvegicus) (UniProt P23385); assay: NVS_GPCR_rmMGluR1: NovaScreen (NVS) G Protein-Coupled Receptor Assay for rat Glutamate Metabotropic Receptor 1 (MGluR1) (AID 2283305)
# Sequence of Metabotropic glutamate receptor 1 (Rattus norvegicus) (P23385 whole entry, looked up): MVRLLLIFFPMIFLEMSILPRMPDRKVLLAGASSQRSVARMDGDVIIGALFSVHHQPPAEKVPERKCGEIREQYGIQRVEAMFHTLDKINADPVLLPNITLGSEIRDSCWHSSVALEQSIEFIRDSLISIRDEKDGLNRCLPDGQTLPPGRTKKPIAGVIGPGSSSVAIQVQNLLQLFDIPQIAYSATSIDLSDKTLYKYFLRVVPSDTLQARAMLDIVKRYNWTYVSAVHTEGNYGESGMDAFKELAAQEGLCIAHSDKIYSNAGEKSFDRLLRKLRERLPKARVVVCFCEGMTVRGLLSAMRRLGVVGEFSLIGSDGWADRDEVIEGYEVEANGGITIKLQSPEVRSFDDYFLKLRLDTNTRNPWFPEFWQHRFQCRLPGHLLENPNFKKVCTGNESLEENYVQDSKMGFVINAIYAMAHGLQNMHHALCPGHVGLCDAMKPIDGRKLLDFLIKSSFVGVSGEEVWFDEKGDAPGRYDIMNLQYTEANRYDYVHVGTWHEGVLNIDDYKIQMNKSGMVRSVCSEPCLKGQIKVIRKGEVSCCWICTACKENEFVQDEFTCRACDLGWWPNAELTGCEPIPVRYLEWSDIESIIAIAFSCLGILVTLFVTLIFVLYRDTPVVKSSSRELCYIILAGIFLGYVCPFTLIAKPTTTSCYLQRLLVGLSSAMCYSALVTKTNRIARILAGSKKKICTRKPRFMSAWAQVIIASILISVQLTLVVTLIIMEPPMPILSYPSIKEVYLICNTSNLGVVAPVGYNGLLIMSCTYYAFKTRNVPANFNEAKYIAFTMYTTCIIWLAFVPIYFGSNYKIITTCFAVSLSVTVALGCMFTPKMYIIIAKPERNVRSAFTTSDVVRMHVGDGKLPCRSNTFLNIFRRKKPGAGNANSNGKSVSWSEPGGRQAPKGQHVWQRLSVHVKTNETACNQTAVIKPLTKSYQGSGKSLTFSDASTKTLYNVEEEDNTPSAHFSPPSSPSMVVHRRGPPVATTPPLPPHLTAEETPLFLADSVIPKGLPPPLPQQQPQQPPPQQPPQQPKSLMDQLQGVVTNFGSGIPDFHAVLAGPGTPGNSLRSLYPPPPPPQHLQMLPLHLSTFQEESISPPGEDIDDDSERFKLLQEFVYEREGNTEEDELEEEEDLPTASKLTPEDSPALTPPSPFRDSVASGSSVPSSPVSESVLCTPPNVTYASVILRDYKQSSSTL
# Method in brief: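 Binding to native receptor from rat cerebellum extract, measured as displacement of a radioligand (scintillation counting, filter separation) after 1 hour. Compounds tested at 25 uM in duplicate, then titrated to a 50 uM maximum.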
# [13] = molecular target: rat Somatostatin Receptor (SST), Sstr1 (gene 25033) (UniProt P28646); assay: NVS_GPCR_rSST: NovaScreen (NVS) G Protein-Coupled Receptor Assay for rat Somatostatin Receptor (SST) (AID 2283314)
# Sequence of rat Somatostatin Receptor (SST), Sstr1 (gene 25033) (P28646 whole entry, looked up): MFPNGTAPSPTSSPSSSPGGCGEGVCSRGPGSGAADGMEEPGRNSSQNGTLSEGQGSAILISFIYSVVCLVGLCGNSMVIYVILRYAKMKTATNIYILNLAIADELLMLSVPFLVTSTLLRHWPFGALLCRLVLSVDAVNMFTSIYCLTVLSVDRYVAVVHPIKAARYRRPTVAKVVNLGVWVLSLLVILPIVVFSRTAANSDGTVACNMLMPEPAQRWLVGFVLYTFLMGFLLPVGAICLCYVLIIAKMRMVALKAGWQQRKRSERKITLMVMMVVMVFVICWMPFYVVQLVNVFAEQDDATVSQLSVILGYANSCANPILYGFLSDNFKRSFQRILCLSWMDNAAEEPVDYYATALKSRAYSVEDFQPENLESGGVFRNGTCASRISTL
# Method in brief: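 Single-concentration duplicate screen (25 uM), then concentration-response up to 50 uM for chemicals passing a threshold such as 30% inhibition. Membranes came from rat forebrain. Binding was measured 1 h post-dose by filter radiodetection and scintillation, relative to DMSO.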
# [14] = molecular target: rat Adrenergic Receptor, Beta (Adrb), Non-selective Binding, Adrb1 (gene 24925) (UniProt P18090); assay: NVS_GPCR_rAdrb_NonSelective: NovaScreen (NVS) G Protein-Coupled Receptor Assay for rat Adrenergic Receptor, Beta (Adrb), Non-selective Binding (AID 2283298)
# Method in brief: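 Rat cortical membranes incubated 1 h with beta-adrenergic radioligand and test chemical; bound ligand measured by filtration and scintillation counting. Screen at 25 uM duplicate, then concentration series with 50 uM maximum; loss of signal versus DMSO.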
# [15] = test system: rat Adrenergic, Alpha 1B Receptor (Adra1B), gene 24173; assay: NVS_GPCR_rAdra1B: NovaScreen (NVS) G Protein-Coupled Receptor Assay for rat Adrenergic, Alpha 1B Receptor (Adra1B) (AID 2283297)
# Method in brief: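 Filter-binding radioligand competition on membranes from rat liver, read after 1 h by scintillation counting. Single-concentration duplicate screen at 25 uM, followed by concentration-response on actives, normalised to DMSO.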
# [16] = molecular target: human Neonicotinoid receptor (NNR), CHRNA2 (gene 1135) (UniProt Q15822); assay: NVS_LGIC_hNNR_NBungSens: NovaScreen (NVS) Ligand-Gated Ion Channel Assay for human Neonicotinoid receptor (NNR) (AID 2283313)
# Method in brief: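 Compounds first screened in duplicate at 25 uM, then actives re-tested in single-replicate dose series up to 50 uM. Binding measured as displacement of specific radioligand from neuroblastoma membrane receptors after 2 h, scintillation read on filters.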
# [17] = molecular target: rat Gamma-Aminobutyric Acid Type B Receptor (GABBR), Gabbr1 (gene 81657) (UniProt Q9Z0U4); assay: NVS_GPCR_rGABBR: NovaScreen (NVS) G Protein-Coupled Receptor Assay for rat Gamma-Aminobutyric Acid Type B Receptor (GABBR) (AID 2283301)
# Method in brief: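 Rat cortical membrane preparation, competitive radioligand binding for 1 h with filtration and scintillation readout. Actives from duplicate single-point 25 uM screening proceeded to concentration series with 50 uM top concentration.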
# [18] = molecular target: rat Neurotensin Receptor (NTS), Ntsr1 (gene 366274) (UniProt P20789); assay: NVS_GPCR_rNTS: NovaScreen (NVS) G Protein-Coupled Receptor Assay for rat Neurotensin Receptor (NTS) (AID 2283308)
# Method in brief: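 Single-point duplicates at 25 uM, then concentration series to 50 uM max for hits, measured radioligand displacement on rat forebrain membrane preparations. Bound label counted by filtration scintillation at 1 h; signal loss relative to DMSO fitted.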
# [19] = test system: guinea pig Atrionatriuretic Peptide Receptor A (ANPA), gene 100135578; assay: NVS_GPCR_gANPA: NovaScreen (NVS) G Protein-Coupled Receptor Assay for guinea pig Atrionatriuretic Peptide Receptor A (ANPA) (AID 2283291)
# Method in brief: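 Displacement of specific radioligand from guinea pig cerebellum membranes was read by scintillation after 1 h. A duplicate single-point screen at 25 uM was followed by a concentration series up to 50 uM, analysed relative to DMSO.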
structure (smiles),measurement,setting,value
COC(=O)c1ccccc1S(=O)(=O)NC(=O)N(C)c1nc(C)nc(OC)n1,outcome,[1],inactive
O=C(Nc1ccccc1)Nc1cnns1,AC50,[2],6.99 µM (active)
same,outcome,[3],inactive
same,outcome,[4],inactive
same,outcome,[5],inactive
same,outcome,Adra2b (gene 24174),inactive
same,outcome,[6],inactive
same,outcome,[7],inactive
CCCN(CCOc1c(Cl)cc(Cl)cc1Cl)C(=O)n1ccnc1,AC50,[8],10.5 µM (active)
same,AC50,[9],6.71 µM (active)
same,AC50,[10],1.85 µM (active)
same,AC50,Adra2b (gene 24174),3.65 µM (active)
same,outcome,[6],inactive
CCOCN(C(=O)CCl)c1c(C)cccc1CC,outcome,[7],inactive
CC[C@H](C)[C@H]1O[C@]2(C=C[C@@H]1C)C[C@@H]1C[C@@H](C/C=C(\C)[C@@H](O[C@H]3C[C@H](OC)[C@@H](O[C@H]4C[C@H](OC)[C@@H](O)[C@H](C)O4)[C@H](C)O3)[C@@H](C)/C=C/C=C3\CO[C@@H]4[C@H](O)C(C)=C[C@@H](C(=O)O1)[C@]34O)O2 (tested in a mixture with another compound),AC50,[8],9.27 µM (active)
same,AC50,[9],12.4 µM (active)
same,AC50,[11],16.4 µM (active)
same,AC50,[12],9.49 µM (active)
same,outcome,[13],inactive
Oc1cc(Cl)ccc1Oc1ccc(Cl)cc1Cl,AC50,[8],19.9 µM (active) and 7.86 µM (active) and 15.6 µM (active)
same,outcome,[8],inactive
same,AC50,[13],18.7 µM (active)
CCc1ccc(C(=O)NN(C(=O)c2cc(C)cc(C)c2)C(C)(C)C)cc1,outcome,[9],inactive
C#CCN1C(=O)COc2cc(F)c(N3C(=O)C4=C(CCCC4)C3=O)cc21,outcome,[1],inactive
same,outcome,[14],inactive
CC(C)(C)C(O)C(Oc1ccc(Cl)cc1)n1cncn1 (stereo unspecified),outcome,[9],inactive
same,outcome,[15],inactive
same,AC50,[6],38.2 µM (active)
same,outcome,[6],inactive
O=C1c2ccccc2C(=O)N1SC(Cl)(Cl)Cl,AC50,[8],6.04 µM (active)
CCC(C)(C)C(=O)OC1=C(c2ccc(Cl)cc2Cl)C(=O)OC12CCCCC2,outcome,[1],inactive
same,outcome,[9],inactive
same,outcome,[16],inactive
Oc1ccc(Cl)cc1Cc1ccccc1,AC50,[8],16.5 µM (active) [middle of 6 runs]
same,outcome,[8],inactive
same,AC50,[9],19.8 µM (active) [middle of 4 runs]
same,AC50,[2],17.2 µM (active) [middle of 6 runs]
same,outcome,[14],inactive
same,outcome,[17],inactive
same,outcome,[6],inactive
same,AC50,[13],25.2 µM (active)
O=[N+]([O-])/N=C1\NCCN1Cc1ccc(Cl)nc1,AC50,[16],8.29 µM (active)
CC(C)(C)C(O)/C(=C\c1ccc(Cl)cc1Cl)n1cncn1 (stereo unspecified),outcome,[8],inactive
N#Cc1c(Cl)c(Cl)c(Cl)c(C#N)c1Cl,outcome,[2],inactive
same,outcome,[12],inactive
CNC(=O)/C=C(\C)OP(=O)(OC)OC,outcome,[18],inactive
O=[N+]([O-])c1c(Cl)c(Cl)c(Cl)c(Cl)c1Cl,outcome,[4],inactive
O=S(=O)(O)C(F)(F)C(F)(F)C(F)(F)C(F)(F)C(F)(F)C(F)(F)C(F)(F)C(F)(F)F,outcome,[19],inactive
same,outcome,[15],inactive
same,outcome,[13],inactive
CC(C)N(C(=O)COc1nnc(C(F)(F)F)s1)c1ccc(F)cc1,outcome,[12],inactive
